Reference: PubChem BioAssay (EPA / NIEHS)
“And” between values parts separate entries of the source, which are not always exact repeats. Equal values may be shown once. The source made the active and inactive calls. How the source made its calls: active means hit-call score of the fitted dose curve at least 0.9, where 1 is the maximum; inactive means score below 0.9.

read-out: Matrix Metallopeptidase 9 (MMP9), MMP9 (gene 4318); assay: BSK_KF3CT_MMP9: BioMAP Diversity Plus: KF3CT Assay for Matrix Metallopeptidase 9 (MMP9) Biomarker Activity (AID 2283074); conditions: primary human keratinocytes with fibroblasts; actives raise or lower the signal;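 on AC50: MMP9 protein level quantified by ELISA in the co-culture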
In short: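 Human keratinocyte and foreskin fibroblast co-culture exposed to chemicals for 24 h; MMP9 biomarker measured by ELISA, bidirectional fitting relative to DMSO; cytotoxicity tracked by SRB total protein staining in parallel cultures.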

Q: `CCOC(=O)C(C)Oc1ccc(Oc2cnc3cc(Cl)ccc3n2)cc1` (stereo not given) was tested. Which outcome did it give?
A: inactive

Q: `C#C[C@]1(O)CC[C@H]2[C@@H]3CCC4=CC(=O)CC[C@@H]4[C@H]3CC[C@@]21CC` was tested. Which outcome did it give?
A: inactive

Q: With `CC(C)(c1ccc(O)cc1)c1ccc(O)cc1` as the compound, how does the outcome read?
A: inactive

Q: With `COC(=O)c1ccccc1S(=O)(=O)NC(=O)Nc1nc(OC(F)F)cc(OC(F)F)n1` as the compound, how does the outcome read?
A: inactive

Q: Which outcome does the source give for `S=C(S)NCCNC(=S)S.[Mn+2].[S-]C([S-])=NCCN=C([S-])[S-].[Zn+2]` here?
A: inactive

Q: How did the outcome turn out when `CCC(O)=C1C(=O)CC(C(=O)O)CC1=O` (stereo not given) was run?
A: inactive

Q: Which AC50 does the source give for `CCCCCOC(=O)COc1cc(N2C(=O)C3=C(CCCC3)C2=O)c(F)cc1Cl` here?
A: 20 µM (active)

Q: How did the outcome turn out when `CCOC(=O)c1ccc(O)cc1` was run?
A: inactive

Q: How did the outcome turn out when `CCCCC(CC)COC(=O)c1ccccc1C(=O)O` (stereo not given) was run?
A: inactive

Q: With `CCOC(=O)NCCOc1ccc(Oc2ccccc2)cc1` as the compound, how does the AC50 read?
A: 30.3 µM (active)

Q: How did the outcome turn out when `CCC(C)OC(=O)N1CCCCC1CCO` (stereo not given) was run?
A: inactive

Q: For `CCNc1nc(N)nc(Cl)n1`, which outcome is on record?
A: inactive

Q: With `COC(=O)c1ccccc1C(=O)O` as the compound, how does the outcome read?
A: inactive

Q: Which outcome does the source give for `COC(=O)c1cccc(C)c1S(=O)(=O)NC(=O)Nc1nc(OCC(F)(F)F)nc(N(C)C)n1` here?
A: inactive

Q: With `O=C(O)C1(C(=O)Nc2ccc(Cl)cc2Cl)CC1` as the compound, how does the outcome read?
A: inactive

Q: Which AC50 does the source give for `Oc1ccc(C(c2ccc(O)cc2)C(Cl)(Cl)Cl)cc1` here?
A: 24.6 µM (active)

Q: With `N[C@@H](Cc1cc(I)c(Oc2ccc(O)c(I)c2)c(I)c1)C(=O)O` as the compound, how does the outcome read?
A: inactive

Q: `COc1c(Cl)ccc(Cl)c1C(=O)O` was tested. Which outcome did it give?
A: inactive

Q: `CC(C)CCCCCCc1ccc(O)cc1` was tested. Which AC50 did it give?
A: 9.76 µM (active)

Q: Which AC50 does the source give for `N#CSCSc1nc2ccccc2s1` here?
A: 10.6 µM (active) and 10.3 µM (active)

Q: How did the outcome turn out when `CCN(Cc1c(F)cccc1Cl)c1c([N+](=O)[O-])cc(C(F)(F)F)cc1[N+](=O)[O-]` was run?
A: inactive

Q: Which outcome does the source give for `O=C(O)c1ccccc1` here?
A: inactive

Q: With `Cc1nn(C)c(Oc2ccccc2)c1C=NOCc1ccc(C(=O)OC(C)(C)C)cc1` as the compound, how does the AC50 read?
A: 11.8 µM (active)

Q: Which outcome does the source give for `C[C@]12C[C@H](O)[C@H]3[C@@H](CCC4=CC(=O)CC[C@@]43C)[C@@H]1CC[C@@H]2C(=O)CO` here?
A: inactive

Q: `CC(=O)[C@H]1CC[C@H]2[C@@H]3CCC4=CC(=O)CC[C@]4(C)[C@H]3CC[C@]12C` was tested. Which outcome did it give?
A: inactive

Q: How did the outcome turn out when `CCCCC(CC)CN1C(=O)C2C3C=CC(C3)C2C1=O` (stereo not given) was run?
A: inactive

Q: With `O=C(c1ccccc1)C1CCCCC1` as the compound, how does the outcome read?
A: inactive

Q: Which outcome does the source give for `CCCN(CCC)C(=O)SCC` here?
A: inactive

Q: How did the outcome turn out when `CCCOC(=O)c1ccc(C(=O)OCCC)nc1` was run?
A: inactive

Q: How did the outcome turn out when `CCCOC(=O)NCCCN(C)C` was run?
A: inactive
